# Sa helicase inh: blocks Staphylococcus aureus DNA helicase. hit rate 0.05% among 120,000. inhibition, % (concentration not given with the values). purified S. aureus helicase, fluorescence unwinding assay; in the data active = inhibition above about 25%, passing the limit was not always enough;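 also: 0% = mean of negative control wells and 100% = mean of positive control wells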
# Sa growth inh: blocks Staphylococcus aureus growth; hit rate 0.53% among 170,000; relative growth, % (concentration not given with the values); S. aureus RN4220 growth, OD600, 20 h, 42 °C; hits give low values;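 active = relative growth at most 50% at the other temperature and 20+ points below 30 °C, or under 10% at both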
# * marks the source's active call; other numbers are inactive results; / = not tested or not shown. Rows were chosen to be rich in hits. Some 0.52% of all compounds tested hit in one or more screens of this group.
SMILES,Sa helicase inh,Sa growth inh
CCC(=O)Nc1ccc2c(c1)nc(CCNC(=O)c1ccccc1)n2C,-5.0,80.3
CCN1CCc2c(sc3[nH]c(=S)[nH]c(=S)c23)C1,-11.0,77.5
N#C/C(=C\Nc1cccc(Cl)c1)S(=O)(=O)Cc1ccco1,/,85.3
Oc1c(C(c2cccs2)N2CCCCC2)ccc2cccnc12 (stereo not drawn),10.0,8.1*
CCN(Cc1ccncc1)C(=O)c1ccc(Cl)c(Cl)c1,13.0,119.1
CC[n+]1c(C)sc2ccccc21,16.0,45.8
COc1ccc(Cc2nnc(C(=O)NCCc3ccccc3)o2)cc1OC,25.0,103.2
Cc1ccc(CN(C)Cc2cc(=O)oc3cc4c(cc23)CCC4)o1,7.0,70.8
COC(=O)CNC(c1ccccc1)c1cc(Br)ccc1NC(=O)CCN1CCOCC1 (stereo not drawn),6.0,21.2*
CCOc1cc(/C=C2/SC(=S)N(C(CC)C(=O)O)C2=O)ccc1O (stereo not drawn),-2.0,79.8
Cc1nc2c(C(=O)NCCc3ccc(Cl)cc3)c[nH]n2c(=O)c1Cc1ccc(Cl)cc1,/,1.2*
N#CCN(CC#N)C(=O)c1cccs1,/,111.5
Clc1cc2c(c3ncccc13)OCN(CC1CCCO1)C2 (stereo not drawn),-13.0,1.0*
CCCn1nc(C(=O)N2CCc3ccccc32)c2ccccc2c1=O,-6.0,45.6*
CN1CCC(N(C)Cc2cc(=O)oc3cc4c(cc23)CCC4)CC1,-2.0,0.3*
CC(=C\c1ccccc1)/C=C1/SC(=S)N(C2CCCCC2)C1=O,8.0,99.2
NC[C@H]1O[C@H](OC2[C@@H](N)C[C@@H](N)[C@H](O[C@H]3O[C@H](CO)[C@@H](O)[C@H](N)[C@H]3O)[C@H]2O)[C@H](O)[C@@H](O)[C@@H]1O (stereo partly drawn),/,99.4
O=C(Nc1ccc(-c2cn3ccsc3n2)cc1)c1cccs1,21.0,/
COC1(NS(=O)(=O)c2ccc(C)cc2)C(C)=CC(=O)C=C1C,23.0,1.7*
COC(=O)c1cc2oc(C)cc2n1CC(=O)N1CC(C)CC(C)C1 (stereo not drawn),-12.0,96.9
CCOC(=O)c1sc(-c2ccc(F)cc2)cc1N,-6.0,48.2*
c1ccc(-c2nn(-c3ccccc3)c3c2cnc2ccccc23)cc1,13.0,109.3
Cc1cccc(C)c1NC(=O)C(NC(=O)c1ccc(-n2cnnn2)cc1)c1ccccc1 (stereo not drawn),18.0,86.1
CS(=O)(=O)c1ncc(Cl)c(C(=O)Nc2cccc(Cl)c2)n1,5.0,0.2*
COc1ccc(N2C(S)=C(C#N)C(=O)NC2c2ccccc2)cc1 (stereo not drawn),1.0,107.2
SMILES,Sa helicase inh,Sa growth inh
CC(C)NC(=O)CC#N,-20.0,103.2
N#CC(C(=O)c1cc2ccccc2o1)c1ccc2ccccc2n1 (stereo not drawn),-12.0,92.1
Cc1cc(C(=O)CC#N)c(C)n1Cc1ccccc1Cl,5.0,80.8
COc1ccc2c(c1)s/c(=N\NC(=S)NC(=O)CN1C(=O)CCC1=O)n2C,4.0,0.5*
CN1CCC(N(C)Cc2csc(-c3ccc(Cl)cc3)n2)CC1,-17.0,-0.3*
O=C(CCN1CCCCC1)c1ccccc1,2.0,93.7
O=C1c2ccccc2C(=O)c2sccc21,-18.0,1.6*
O=C(c1ccccc1)N1CCCC(c2nc3c(nnn3Cc3ccc(F)cc3F)c(=O)[nH]2)C1 (stereo not drawn),/,91.1
O=C(O)CCc1ccc(-c2cccs2)o1,11.0,93.8
Cc1cccc(C)c1NC(=O)CCCn1c(C)c2cnn(-c3ccccc3)c(=O)c2c1C,0.0,112.9
Cc1cc(C)c(OCC(=O)N/N=C/c2ccc(O)cc2O)c(Br)c1,-2.0,55.8
Cn1c(-c2ccccc2)cc(C=Nc2ccccc2)c1O,1.0,4.0*
N#C/C(=N\Nc1cccc(Cl)c1)C(=O)c1ccco1,-9.0,1.8*
Cc1onc(-c2c(F)cccc2Cl)c1C(=O)NC1CCSC1=O (stereo not drawn),5.0,/
CCc1nnc(NC(=O)CN(CC)CC)s1,-7.0,98.4
Cc1ccccc1CS(=O)(=O)c1ncc(Cl)c(C(=O)Nc2nnc(C(C)C)s2)n1,/,5.7*
O=C(NNc1ccccc1)c1cc(-c2cccs2)nn1-c1ccccc1,-19.0,41.4
CCc1oc2ccccc2c1C(=O)CCN1CCCCC1,15.0,41.5*
Cc1ccccc1NC(=O)Cc1nc(Cn2cc(S(=O)(=O)N3CCCC3)ccc2=O)cs1,4.0,94.9
COC(=O)c1ccc(CN(c2ccc(OC)cc2)S(=O)(=O)c2cccc(C)c2)o1,9.0,103.7
Cc1ccc(C(C)C)c(OCCCCn2ccnc2)c1,4.0,-0.7*
Cc1ccc(Nc2c(-c3ccc(O)cc3)nc3cccc(C)n23)cc1,/,108.6
COc1ccc(C(=O)Nc2ccn(-c3ccccc3)n2)c(OC)c1,6.0,74.6
Clc1cc2c(c3ncccc13)OCN(CCc1ccccc1)C2,14.0,95.0
CN(C)CCN(C)CC1CC=CCC1 (stereo not drawn),6.0,105.1
SMILES,Sa helicase inh,Sa growth inh
O=C(Nc1nnc(C(F)(F)F)s1)c1ccccc1,13.0,54.6
O=C1C2CC=CCC2C(=O)N1Cc1cc(=O)n2ccsc2n1 (stereo not drawn),-7.0,118.9
Cc1ccc2occ(CC(=O)Nc3nc4ccc(S(C)(=O)=O)cc4s3)c2c1,2.0,94.9
CS(=O)(=O)CCC(C(=O)Oc1cccc2cccnc12)N1C(=O)c2ccccc2C1=O (stereo not drawn),12.0,0.7*
Cc1nccc(-c2cccc(N/N=C(\C#N)S(=O)(=O)c3ccccn3)c2)n1,0.0,94.6
Cc1onc(-c2ccccc2)c1C(=O)NC1C(=O)N2[C@@H]1SC(C)(C)[C@@H]2C(=O)O (stereo partly drawn),/,-0.9*
Cc1ccc2nc(NC(=O)Nc3ccccc3)sc2c1,4.0,100.2
CCNC(=O)C1CCCN1C(=O)OCC(C)C (stereo not drawn),2.0,82.7
CCn1c2ccccc2c2cc(C#N)ccc21,25.0,44.3*
CCN(CC)CCCNc1nc2cc(OC)c(OC)cc2c2nc(-c3cccnc3)nn12,43.0,93.5
CCCCc1cc(=O)oc2cc(C)cc(O)c12,2.0,27.2
Cc1nc(-c2cccs2)cs1,17.0,75.8
COC(c1cccs1)c1c(C)[nH]c2ccccc12 (stereo not drawn),-8.0,2.0*
Cc1ccc2nc(SCCCC#N)[nH]c2c1,-14.0,99.1
O=c1cc(-c2ccccc2)c2ccc(O)c(O)c2o1,58.0*,/
S=C1NCN(Cc2ccncc2)CN1,/,84.6
CC(=O)Nc1ccc(F)cc1NC=C(C#N)C#N,-9.0,85.3
NNC(=O)CS(=O)(=O)Cc1ccc(-c2csnn2)cc1,/,88.8
CCCC1CCC(c2ccc(C(=O)CCN(C)C)cc2)CC1 (stereo not drawn),20.0,-0.5*
COc1cc(CO)ccc1OCc1ccccc1C,-13.0,109.0
CCCNC(=O)c1c(OC)cccc1OC,-2.0,85.8
CCN(CC(=O)NC1CCS(=O)(=O)C1)c1nc(-c2cccnc2)nc2sc3c(c12)CCCC3 (stereo not drawn),14.0,85.9
O=C1CSC(N(CC(=O)N2CCc3ccccc32)Cc2ccccc2)=N1,-6.0,102.3
CC(C)c1cc2cc(/C=C/C(=O)O)c(O)cc2o1,8.0,-0.3*
CCN1/C(=C/C2=CC(=O)CC(C)(C)C2)Sc2ccccc21,-76.0,1.0*
O=C(CSc1ncnc2c1nnn2-c1ccc(F)cc1)N1CCCc2ccccc21,6.0,108.0
COc1ccc(NC(=O)c2nc(S(C)(=O)=O)ncc2Cl)cc1Cl,0.0,20.6
Oc1c(CN2CCc3ccccc3C2)cc(Cl)c2cccnc12,-12.0,/
COc1cccc(NC(=O)c2ccccc2N(C)C(=O)CCC(=O)N2CCC(C)CC2)c1,-12.0,99.6
Cn1c(SCc2nc3ccc(Cl)cc3n2CCO)nnc1C(F)(F)F,-4.0,102.4

# Source: PubChem BioAssay
